# Reference: ChEMBL document CHEMBL1201862, “PubChem BioAssay data set” (2004)
# Out of some 400,000 compounds screened, about 1,900 (0.47%) were called active. Roughly 14% stayed inconclusive and do not appear here. No rule for the calls is given here. Shown is part of a subset that was picked to be rich in actives.
# Biological target: Ataxin-2 (Homo sapiens) (UniProt Q99700)
# Assay: qHTS for Inhibitors of ATXN expression.
# Type: functional
# Ataxin-2 (Homo sapiens), sequence (Q99700 whole entry): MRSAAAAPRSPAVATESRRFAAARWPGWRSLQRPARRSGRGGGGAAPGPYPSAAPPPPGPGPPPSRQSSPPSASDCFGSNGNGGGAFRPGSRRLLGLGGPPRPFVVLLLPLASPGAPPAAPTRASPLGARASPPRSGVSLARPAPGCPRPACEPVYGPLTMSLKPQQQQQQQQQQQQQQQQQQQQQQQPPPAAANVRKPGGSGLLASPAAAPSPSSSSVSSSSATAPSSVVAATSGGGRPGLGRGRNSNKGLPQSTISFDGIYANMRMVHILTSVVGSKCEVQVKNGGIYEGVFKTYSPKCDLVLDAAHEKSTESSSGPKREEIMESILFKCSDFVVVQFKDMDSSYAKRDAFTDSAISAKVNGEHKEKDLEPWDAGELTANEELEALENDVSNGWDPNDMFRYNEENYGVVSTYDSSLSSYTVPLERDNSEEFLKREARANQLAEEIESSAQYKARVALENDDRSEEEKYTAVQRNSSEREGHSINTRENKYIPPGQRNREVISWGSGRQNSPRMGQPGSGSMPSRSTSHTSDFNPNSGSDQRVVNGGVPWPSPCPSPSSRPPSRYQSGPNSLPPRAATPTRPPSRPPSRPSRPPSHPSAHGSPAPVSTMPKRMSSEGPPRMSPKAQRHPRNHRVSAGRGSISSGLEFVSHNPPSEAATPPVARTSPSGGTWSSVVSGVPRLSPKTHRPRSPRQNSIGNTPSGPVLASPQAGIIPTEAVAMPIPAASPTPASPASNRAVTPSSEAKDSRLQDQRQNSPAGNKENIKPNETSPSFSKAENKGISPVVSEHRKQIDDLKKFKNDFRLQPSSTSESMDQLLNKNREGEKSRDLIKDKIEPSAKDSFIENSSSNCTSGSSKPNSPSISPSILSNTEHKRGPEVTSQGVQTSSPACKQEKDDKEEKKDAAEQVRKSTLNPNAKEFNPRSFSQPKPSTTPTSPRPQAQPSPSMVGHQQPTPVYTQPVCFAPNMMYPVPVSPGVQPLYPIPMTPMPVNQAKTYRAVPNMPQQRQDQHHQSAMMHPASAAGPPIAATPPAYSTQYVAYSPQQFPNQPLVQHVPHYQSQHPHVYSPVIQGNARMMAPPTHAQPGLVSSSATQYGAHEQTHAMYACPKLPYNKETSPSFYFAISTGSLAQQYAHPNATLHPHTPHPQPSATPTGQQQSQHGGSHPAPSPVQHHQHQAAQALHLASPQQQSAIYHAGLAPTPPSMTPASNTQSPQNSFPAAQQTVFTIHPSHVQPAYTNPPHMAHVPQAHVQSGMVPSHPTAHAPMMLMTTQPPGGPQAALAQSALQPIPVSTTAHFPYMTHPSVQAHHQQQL
row,SMILES,Potency
1,CC(=O)OC1C2(CC3N4C(=O)C5(CO)SSC4(CC31O)C(=O)N5C)OC(C)C(C)(C)C2=O (stereo not drawn),2.38 µM (active)
2,COC(=O)c1ccc(C(C(=O)NC2CCCCC2)N(CCN2CCOCC2)C(=O)Cc2cccs2)cc1 (stereo not drawn),inactive
3,Fc1ccc(C2=CCN(C(c3cccs3)c3nnnn3CCc3ccccc3)CC2)cc1 (stereo not drawn),39.8 µM (active)
4,CN(C)c1ccc(C=C2C(=O)NC(=S)NC2=O)cc1,44.7 µM (active)
5,CCCN=C1C(=O)C2=C(C(O)=C1C)N1CC3NC3[C@@]1(OC)C2COC(N)=O (stereo partly drawn),inactive
6,COc1ccccc1OCCCn1cc(C=O)c2ccccc21,inactive
7,O=C1NCN(c2ccccc2)C12CCN(C(c1ccccc1OC(F)(F)F)c1nnnn1Cc1ccccc1)CC2 (stereo not drawn),39.8 µM (active)
8,O=C(Nc1c(Cl)cccc1Cl)Oc1cccc2cccnc12,inactive
9,Cc1cccc(C)c1-n1nnnc1C(c1ccnc2ccccc12)N1CCC2(CC1)C(=O)NCN2c1ccccc1 (stereo not drawn),39.8 µM (active)
10,C/C(NCc1cccnc1)=C1/C(=O)NC(=O)N(c2ccc(Cl)cc2)C1=O,inactive
11,CCn1nc(/C=C/c2ccccc2)nc2c(=O)n(C)c(=O)nc1-2,10.6 µM (active)
12,O=[N+]([O-])c1ccc(N2CCOCC2)c2c1no[n+]2[O-],3.98 µM (active)
13,O=C(COc1ccccc1)N1CCN(CCN2C(=O)c3cccc4cccc(c34)C2=O)CC1,inactive
14,Oc1nc2ccccc2n1C1CCN(C(CCc2ccccc2)c2nnnn2-c2ccc3c(c2)OCCO3)CC1 (stereo not drawn),39.8 µM (active)
15,O=C(CN1C(=O)CN=C(c2ccccc2)c2ccccc21)Nc1cccc(C(F)(F)F)c1,31.6 µM (active)
16,Oc1nc2ccccc2n1C1CCN(C(c2ccccc2OC(F)(F)F)c2nnnn2-c2ccc3c(c2)OCCO3)CC1 (stereo not drawn),39.8 µM (active)
17,CCCCCN1C(=O)c2cc(OC)ccc2[C@@]2(C(=O)OCC)Cc3cc(OC)ccc3[C@@H]12,11.2 µM (active)
18,COCCCNC(=O)c1c(N)n(Cc2ccco2)c2nc3ccccc3nc12,inactive
19,CCCCCCCSc1cc(OC)c(CCN(C)C)cc1OC,39.8 µM (active)
20,Clc1ccc(C(Cn2ccnc2)OCc2csc3c(Cl)cccc23)c(Cl)c1 (stereo not drawn),28.2 µM (active)
21,COCCCn1c(N)c(C(=O)OC(C)COC)c2nc3ccccc3nc21 (stereo not drawn),inactive
22,O=C1NC(=O)N(CCc2ccccc2)C(=O)/C1=C(O)/C=C/c1c[nH]c2ccccc12,inactive
23,COc1ccc(-n2nnnc2C(c2ccnc3ccccc23)N2CCC3(CC2)C(=O)NCN3c2ccccc2)cc1 (stereo not drawn),39.8 µM (active)
24,COc1cc2c3c(c1OC)Oc1ccc(cc1)C[C@H]1c4c(cc(OC)c(OC)c4Oc4ccc(cc4)C[C@@H]3N(C)CC2)CCN1C,15.8 µM (active)
25,C[C@@]12CC[C@H](O)C[C@@H]1CC[C@H]1[C@@H]2C[C@@H](O)[C@]2(C)[C@@H](C3=CC(=O)OC3)CC[C@]12O,3.16 µM (active)
26,C=CC[C@@H](CC/C=C/C=C/CC/C=C\[C@@H]1CSC([C@@H]2C[C@@H]2C)=N1)OC,17.8 µM (active)

row,SMILES,Potency
1,COCCCn1c(=O)/c(=C\c2ccccc2OC(F)F)s/c1=C(/C#N)C(=O)NCCOC,inactive
2,CCCCCn1c(=O)c(C(=O)NCc2ccccc2Cl)c(O)c2ccccc21,inactive
3,Cc1nc2ccc(N3CCN(C)CC3)cc2nc1C,inactive
4,CC(C)OCCCNC(=O)c1c(N)n(CC2CCCO2)c2nc3ccccc3nc12 (stereo not drawn),inactive
5,Cc1cc(=O)oc2cc(OCC(=O)N3CCN(C(C)c4ccccc4)CC3)c(Cl)cc12 (stereo not drawn),inactive
6,O=C1NCN(c2ccccc2)C12CCN(C(c1cc3ccccc3o1)c1nnnn1Cc1ccccc1)CC2 (stereo not drawn),39.8 µM (active)
7,CC(=O)OC(C)(C)/C=C/C(=O)[C@](C)(O)[C@H]1[C@H](O)C[C@@]2(C)[C@@H]3CC=C4[C@H](C[C@H](O)C(=O)C4(C)C)[C@]3(C)C(=O)C[C@]12C,39.8 µM (active)
8,CCCCCC[C@H]1C(=O)O[C@H](C)[C@H](NC(=O)c2cccc(NC=O)c2O)C(=O)O[C@@H](C)[C@H]1OC(=O)CC(C)C,inactive
9,CC1(C)OC(c2ccccc2)=C/C(=C/C=C2C(=O)NC(=S)NC2=O)O1,inactive
10,COc1ccc(C(c2nnnn2Cc2ccccc2)N2CCC(n3c(O)nc4ccccc43)CC2)cc1 (stereo not drawn),15.8 µM (active)
11,CC(C)OCC(O)CN1CC2C[C@@H](C1)Cn1c2cccc1=O (stereo partly drawn),inactive
12,Fc1ccc(CNCCc2ccc3c(c2)OCO3)cc1,inactive
13,NC(=O)c1cn(C2OC(CO)C(O)C2O)c2ncnc(N)c12 (stereo not drawn),0.316 µM (active)
14,Cc1ccc(-c2cc(-c3ccc(C)cc3)[n+](-c3ccccc3)c(-c3ccc(C)cc3)c2)cc1,17.8 µM (active)
15,C=C1C(=O)O[C@@H]2C[C@@H](C)[C@@H]3C=CC(=O)[C@@]3(C)[C@@H](OC(=O)CC(=O)O[C@H]3[C@@H]4C(=C)C(=O)O[C@@H]4C[C@@H](C)[C@@H]4C=CC(=O)[C@]43C)[C@H]12,0.562 µM (active)
16,Cc1ccc(OCCOc2cccc(C=C3C(=O)NC(=O)NC3=O)c2)cc1,inactive
17,COc1ccc2cc1Oc1ccc(cc1)C[C@H]1c3cc(c(OC)cc3CCN1C)Oc1c(O)c(OC)cc3c1[C@H](C2)N(C)CC3,20 µM (active)
18,Cc1cc(C=C2C(=O)NC(=S)NC2=O)c(C)n1-c1ccc2c(c1)OCO2,39.8 µM (active)
19,O=[N+]([O-])/C=C/c1c(Cl)cccc1Cl,4.74 µM (active)
20,CN1CCN(c2ccc([N+](=O)[O-])c3no[n+]([O-])c23)CC1,7.08 µM (active)
21,CCCNC(=O)c1c(N)n(Cc2ccco2)c2nc3ccccc3nc12,inactive
22,CCCCn1c(N)c(C(=O)NCCN2CCOCC2)c2nc3ccccc3nc21,inactive
23,CC1(C)OC(c2ccccc2)=C/C(=C/C=C2C(=O)NC(=O)NC2=O)O1,inactive
24,CCC(Nc1ccccc1N)=C1C(=O)NC(=O)NC1=O,inactive
25,CC[n+]1c(C=CN(C)c2ccccc2)sc2ccc(Cl)cc21,17.8 µM (active)
26,Nc1c(C(=O)NCC2CCCO2)c2nc3ccccc3nc2n1Cc1ccco1 (stereo not drawn),inactive

row,SMILES,Potency
1,CCn1nc(-c2ccccc2)nc2c(=O)n(C)c(=O)nc1-2,20 µM (active)
2,CCCCn1c(NC(=O)c2ccco2)c(C(=O)OCC)c2nc3ccccc3nc21,inactive
3,CCOC(=O)[C@]12Cc3cc(OC)ccc3[C@H]1N(CCC(=O)OC)C(=O)c1cc(OC)ccc12,28.2 µM (active)
4,COCCNC(=O)c1c(N)n(Cc2ccco2)c2nc3ccccc3nc12,inactive
5,Cc1ccccc1CN1Cc2cnnn2-c2ccccc2C1C#N (stereo not drawn),17.8 µM (active)
6,CNCCC(Oc1ccc(C(F)(F)F)cc1)c1ccccc1 (stereo not drawn),31.6 µM (active)
7,Cn1c(=O)c2c(nc(NN/C=C3/C(=O)NC(=S)N(C4CCCCC4)C3=O)n2C)n(C)c1=O,inactive
8,N#Cc1cccc(NC(=O)CSc2nc3c(cc2C#N)N2CCC3CC2)c1,inactive
9,Nc1ccc2c3c(cccc13)-c1ccccc1-2,inactive
10,CCN1C(=O)/C(=C/NNC(=O)c2ccncc2)C(=O)NC1=S,inactive
11,CCCCNC(=O)c1c(N)n(CCCOC)c2nc3ccccc3nc12,inactive
12,COc1cccc(CNCCc2cccc(F)c2)c1OC,inactive
13,CC[C@@H](O)C[C@H]1CCC[C@@]2(C[C@@H]3OC(=O)/C=C/[C@@](C)(O)[C@@H](O)[C@H](C)[C@@H](O)[C@H](OC4CCC(N(C)C)C(C)O4)[C@@H](O)[C@](C)(O)CCCCC/C=C/[C@@H]4CC(C)(C)O[C@@]4(O)C[C@H](O2)[C@H]3C)O1 (stereo partly drawn),2.99 µM (active)
14,Nc1c(C(=O)NCCN2CCOCC2)c2nc3ccccc3nc2n1Cc1ccco1,inactive
15,COc1cccc(-c2nc3cc4c(cc3cc2CN(C(=O)c2cccs2)C2CC2)CCC4)c1OC,35.5 µM (active)
16,COC1CCC(OC2CC(C3(C)CCC4(CC(O)C(C)C(C(C)/C=C(\C)C(=O)C(C)CC(C)C(=O)O)O4)O3)OC3(OC(C4OC(O)(CO)C(C)CC4C)CC3C)C2C)OC1C (stereo not drawn),0.562 µM (active)
17,CC[N+](C)(CC)CCC[n+]1c(-c2ccccc2)c2cc(N)ccc2c2ccc(N)cc21,11.2 µM (active)
18,COc1cccc(C(=O)NCc2nc(-c3cccc(NC(=O)c4ccoc4C)c3)oc2C)c1OC,28.2 µM (active)
19,ClCCN(CCCl)c1ccc(-n2cnc3c(Cl)ncnc32)cc1,35.5 µM (active)
20,Fc1cccc(F)c1CN1CCN(c2ccc(Cl)cc2)CC1,inactive
21,C[C@@]12CC[C@H](O)C[C@@H]1CC[C@H]1[C@H]2CC[C@@]2(C)[C@@H](C3=CC(=O)OC3)CC[C@]12O,0.708 µM (active)
22,CSCCC(c1nnnn1C1CCCCC1)N1CCC2(CC1)C(=O)NCN2c1ccccc1 (stereo not drawn),39.8 µM (active)
23,CC[C@@]1(O)C(=O)OCc2c1cc1n(c2=O)Cc2cc3c(NC(=O)CN)cccc3nc2-1,inactive
24,CCC1(O)C(=O)OCc2c1cc1n(c2=O)Cc2cc3cc(O)ccc3nc2-1 (stereo not drawn),inactive
25,CCCCn1nnnc1C(c1cccs1)N1CCC2(CC1)C(=O)NCN2c1ccccc1 (stereo not drawn),31.6 µM (active)
26,CC1=CC2/C=C(\C)CCC(O)C(O)/C=C/C(=O)C23C(=O)NC(CC(C)C)C3C1C (stereo not drawn),3.77 µM (active)
